# PubChem BioAssay (NCATS)
# Results filed as inconclusive are left out. Activity calls are given as the source filed them. The call rests on the fitted dose curve; in most records, active means well fitted cell-killing curve with a large enough effect; inconclusive means small, poorly fitted or top-dose-only effect; inactive means flat fitted curve, though single readings scatter.
# Assay: Quantitative highthroughput screen to assess conditional lethalithy of NOMO1 cells grown in RPMI1640 with dialyzed fetal bovine serum (RPMI+ds) (AID 1963877); further: nearly all actives have a fitted effect of over 30% in size
# Details: NOMO1 in RPMI+dialyzed FBS viability, ATP luminescence, 48 h; series mostly up to 45.8 µM; viability: at the top concentration
# From the text: Assay Provider: Jason Cantor Ph.D.
# Department of Biochemistry
# University of Wisconsin-Madison, Madison, WI, USA
# Chemical screening studies have identified drug sensitivities across hundreds of cancer cell lines but most putative therapeutics fail to translate. Discovery and development of drug candidates in models that more accurately reflect nutrient levels in human blood is a major challenge. Here we performed high-throughput screens in conventional versus Human Plasma-Like Medium (HPLM) to identify compounds that were "missed" when screening using the artificial culture condition. Sets of conditional anticancer compounds spanned phases of clinical development and included non-oncology drugs were assessed. […] We also traced conditional phenotypes for several chemotherapeutics to availability of HPLM-specific metabolites and confirmed others for compounds whose reported targets are encoded by nonessential genes. Our findings establish generalizable strategies for exploiting conditional lethality in HPLM to reveal therapeutic candidates and mechanisms of action in cancer cells.
# Described herein are the results of each viability screens against three cell lines: NOMO1 (an acute myeloid leukemia cell line); P12-Ichikawa (a T-cell acute lymphoblastic leukemia); and SEM (a B-cell ALL). Each assay was screened using 3 different cell culture media: homemade human plasma-Like medium with 10% dialyzed fetal bovine serum (HPLM+ds); RPMI1640 with 10% untreated FBS and 5mM glucose (RPMI+s); and RPMI1640 with 10% dialyzed fetal bovine serum and 5 mM glucose (RPMI+ds).
# PROTOCOL TABLE (as described by Inglese J, Shamu CE and Guy RK. 2007)
# SEQUENCE No. (e.g., 1, 2, 3, etc.); […] (e.g., Cells, Incubation, Reagent, etc.); VALUE and DESCRIPTION.
# 1; Cells; 5 uL; white, solid bottom 1536-well Greiner assay plate.
# 2; Compounds; 23 nL; Kalypsis pin tool (Wako USA) equipped with a 1536-well pin head to transfer to the assay plates.
# 3; Incubation; 48 hours; 37C incubation.
# 4; Reagent; 3 uL; CellTiter Glo (Promega).
# 5; Incubation; 5 min, room temperature
# 6; Detection; Luminescence, Viewlux PerkinElmer.
# NOTES (numbers refer to Sequence numbers above)
# 1. Briefly, 5 ul of cell reagent was dispensed using a Multidrop Combi Dispenser. The NOMO1 and SEM cells were plated at 500 cells/well and the P12-Ichikawa line at 1000 cells/well.
# 2. After seeding the cells, 23 nL of MIPE 4.1 library compounds (in DMSO) were added to each plate using a Kalypsys 1536 Pintool dispenser. Bortezomib at final concentration of […] and DMSO were added to each plate as positive and negative controls respectively. For each screen, MIPE 4.1 compounds were added over an eleven-point concentration range […] in 3-fold dilutions.
# 3. Each plate was covered with a stainless steel gasketed lid to prevent evaporation and incubated for 48 hour at 37C, 95% relative humidity, and 5% CO2.
# 4-5. Three microliter CellTilter-GloTM luminescent substrate mix (Promega) reagent was added to the assay plate and incubated at room temperature for 5 min.
# 6. The luminescence signal was measured using a ViewLux (PerkinElmer) multiplate reader with a 2 second exposure time per plate. Data for each compound were normalized as percent viability such that measurements for DMSO and the empty well controls in each plate were defined as 100% and 0%, respectively.
# Potency means the concentration at half of the fitted maximal effect.
Structure (SMILES),viability,Potency
O=C(O)[C@H](CC(=O)N1C[C@@H]2CCCC[C@H]2C1)Cc1ccccc1,93.4% (inactive),
CN(C)c1ccc(C(=C2C=CC(=[N+](C)C)C=C2)c2ccc(N(C)C)cc2)cc1,,0.132 µM (active)
O=C(N[C@@H](c1ccccc1)[C@@H]1CCCCN1)c1cccc(C(F)(F)F)c1Cl,67.2% (inactive),
Nc1nc(F)nc2c1ncn2[C@@H]1O[C@H](CO)[C@@H](O)[C@@H]1O,,0.372 µM (active)
Cc1cccc(N(C)C(=S)Oc2ccc3ccccc3c2)c1,102% (inactive),
COc1nc(C)nc(Cl)c1NC1=NCCN1,98.6% (inactive),
CCCCCCOC(=O)N=C(N)c1ccc(NCc2nc3cc(C(=O)N(CCC(=O)OCC)c4ccccn4)ccc3n2C)cc1,,26.4 µM (active)
C#C[C@]1(O)CC[C@H]2[C@H]3CCc4cc(OC)ccc4[C@H]3CC[C@@]21C,105% (inactive),
Cc1cccc(Nc2nc(-c3ccncc3)cs2)c1,81.2% (inactive),
O=C(Nc1cn[nH]c1-c1nc2ccc(CN3CCOCC3)cc2[nH]1)NC1CC1,,18.7 µM (active)
C[C@@H]1CCN(C(=O)CC#N)C[C@H]1N(C)c1ncnc2[nH]ccc12,99.8% (inactive),
CC(=Cc1ccccc1)C=C1SC(=S)N(CC(=O)O)C1=O,103% (inactive),
Cc1nc2ccc(C(=O)N3CCC4(CC3)CC(=O)c3c(cnn3C(C)C)C4)cc2[nH]1,95.5% (inactive),
O=c1[nH]c(=O)n([C@H]2C[C@@H](O)[C@@H](CO)O2)cc1F,,0.0148 µM (active)
NC1=N[C@H]2[C@H](CS[C@H]2CCCCC(=O)O)N1,108% [at 23.2 µM] (inactive),
Cc1noc(-c2ccc(CSCCC(=O)O)cc2)c1NC(=O)OC(C)c1ccccc1Cl (stereo not given),118% (inactive),
CCCc1nc2c(C)cc(-c3nc4ccccc4n3C)cc2n1Cc1ccc(-c2ccccc2C(=O)O)cc1,112% (inactive),
CC(C)(Sc1ccc(CCN(CCCCC2CCCCC2)C(=O)NC2CCCCC2)cc1)C(=O)O,101% (inactive),
CCOC(=O)c1c(C)n(C)c2ccc(O)cc12,86.3% (inactive),
COc1cc(F)c(C(C)C)cc1-c1ccc(C(F)(F)F)cc1CN1C(=O)O[C@H](c2cc(C(F)(F)F)cc(C(F)(F)F)c2)[C@@H]1C,86.2% (inactive),

Structure (SMILES),viability,Potency
CCN(CCO)CCCOc1ccc2c(Nc3cc(CC(=O)Nc4cccc(F)c4)[nH]n3)ncnc2c1,,0.105 µM (active)
CCCCc1nc2cc(C=CC(=O)NO)ccc2n1CCN(CC)CC,,6.62 µM (active)
Cc1nc2n(c(=O)c1CCN1CCC(c3noc4cc(F)ccc34)CC1)CCCC2,88.4% (inactive),
CN(C)CCN1C(=O)c2cccc3cc(N)cc(c23)C1=O,,18.7 µM (active)
CNC[C@@H](O)[C@@H](O)[C@H](O)[C@H](O)CO,87.3% (inactive),
CC(C[N+](C)(C)C)OC(N)=O (stereo not given),108% (inactive),
c1cc(CN2CCCNCCNCCCNCC2)ccc1CN1CCCNCCNCCCNCC1,101% (inactive),
Cc1ccc(NC(=O)Nc2cc(C(F)(F)F)ccc2F)cc1Nc1ccc2c(c1)NC(=O)C2=Cc1ccc[nH]1,,20.9 µM (active)
Oc1ccc(C2=Cc3ccc(O)cc3OC2)cc1,,11.8 µM (active)
NC(=O)c1cccc(N)c1,97.3% (inactive),
CO[C@@H]1C(N(C)C(=O)c2ccccc2)C[C@H]2O[C@]1(C)n1c3ccccc3c3c4c(c5c6ccccc6n2c5c31)C(=O)NC4=O (stereo not given in full),,14.8 µM (active)
O=c1cc(-c2ccc(O)c(O)c2)oc2cc(O)cc(O)c12,94.8% (inactive),
COc1cc(Nc2ncc3c(n2)-c2ccc(Cl)cc2C(c2c(F)cccc2OC)=NC3)ccc1C(=O)O,,0.0662 µM (active)
CCCCOc1c(C(=O)c2c(F)cc(C)cc2F)cnc2n[nH]cc12,96.1% (inactive),
O=C(O)[C@H](Cc1c[nH]c2ccccc12)N1C(=O)c2ccccc2C1=O,82.2% [at 92.2 µM] (inactive),
C[C@H]1Oc2cc(cnc2N)-c2c(nn(C)c2C#N)CN(C)C(=O)c2ccc(F)cc21,103% (inactive),
COc1ccc2c(Oc3ccc(NC(=O)c4c(C)n(CC(C)(C)O)n(-c5ccccc5)c4=O)nc3)ccnc2c1,74.3% (inactive),
Cc1nnc(C(=O)NC(C)(C)c2nc(C(=O)NCc3ccc(F)cc3)c(O)c(=O)n2C)o1,105% (inactive),
O=[N+]([O-])c1ccc(Nc2ccccc2-c2ccccc2)c2nonc12,102% (inactive),
CC1(C)Cc2c(-c3ccccc3)c(-c3ccc(Cl)cc3)c(CC(=O)O)n2C1,93.1% (inactive),
